High-throughput results from PubChem BioAssay.
TEAD-YAP inh = TEAD-YAP interaction inhibition; HEK-TIYL cells, TEAD-Gal4/YAP UAS-luciferase luminescence; inhibition, % at 9.12 µM; actives 1.4% (n = 640,000); AID 1259422; in the data active = inhibition above about 32%
GPR151 activ = activates the human receptor GPR151; Q8TDV0; PathHunter beta-arrestin GPR151 cells, luminescence; activation, % at 11.2 µM; actives 1% (n = 650,000); in the data active = activation above about 4.9%
Target sequence (Q8TDV0 whole entry, looked up): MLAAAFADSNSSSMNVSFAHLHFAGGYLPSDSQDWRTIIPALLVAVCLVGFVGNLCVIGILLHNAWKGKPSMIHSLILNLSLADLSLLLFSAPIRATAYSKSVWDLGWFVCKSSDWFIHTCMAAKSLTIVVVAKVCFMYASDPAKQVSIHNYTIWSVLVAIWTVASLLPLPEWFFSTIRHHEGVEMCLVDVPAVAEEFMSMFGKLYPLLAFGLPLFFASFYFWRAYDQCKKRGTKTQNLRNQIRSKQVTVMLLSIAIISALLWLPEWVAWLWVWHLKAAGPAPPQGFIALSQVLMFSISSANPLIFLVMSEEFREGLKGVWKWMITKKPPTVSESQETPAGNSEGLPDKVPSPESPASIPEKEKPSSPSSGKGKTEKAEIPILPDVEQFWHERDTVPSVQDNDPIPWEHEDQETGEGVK
FBW7 activator = activators of human E3 ligase FBW7; AlphaScreen FBW7–phospho-cyclin E peptide binding, activator screen; normalized activity (activation), % at 26.1 µM; actives 0.13% (n = 650,000); in the data active = normalized activity above about 1.9%;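 note: purified mutant Fbw7 with reduced substrate affinity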
MITF primary = blocks human microphthalmia-associated transcription factor. AID 1259374. AlphaScreen MITF homodimerization, bead proximity signal. inhibition, % at 2.6 µM. actives 0.91% (n = 650,000); in the data active = inhibition above about 50%
Numbers stand for hits; ! = a repeat was not active. Shown are actives, neighbours in structure and some others; about 3.4% of the full set was active somewhere.

CCC(C)N(C(=O)c1cccc([N+](=O)[O-])c1)C(C)CC (stereo not given) was read as TEAD-YAP inh inactive, GPR151 activ inactive, FBW7 activator 2.0 and MITF primary inactive.
For COc1cc(N2C(=O)c3ccc(F)cc3C2=O)cc(OC)c1OC the results were TEAD-YAP inh inactive, GPR151 activ inactive, FBW7 activator inactive and MITF primary inactive.
Cn1cc(-c2ccc3cnc(Nc4ccc(-n5cnc(N6CCCC(O)C6)n5)cc4)nc3c2)cn1 (stereo not given) was read as TEAD-YAP inh 90, GPR151 activ inactive, FBW7 activator inactive and MITF primary inactive.
`CSc1ccc(C(Nc2ccccn2)c2ccc3cccnc3c2O)cc1` (stereo not given) gave TEAD-YAP inh 78, GPR151 activ inactive, FBW7 activator inactive and MITF primary inactive.
Cc1ccc(S(=O)(=O)N2CCCCC2CCNC(=O)C(=O)NCc2ccco2)cc1 (stereo not given) was read as TEAD-YAP inh 41, GPR151 activ inactive, FBW7 activator inactive and MITF primary inactive.
`O=C1Nc2ccccc2/C1=C/c1nc2ccccc2c(=O)n1-c1cccc([N+](=O)[O-])c1` gave TEAD-YAP inh inactive, GPR151 activ inactive, FBW7 activator inactive and MITF primary inactive.
For CCCCN(C)c1ncnc2scc(-c3ccccc3)c12 the results were TEAD-YAP inh inactive, GPR151 activ inactive, FBW7 activator inactive and MITF primary inactive.
`CCN(CC)C(=O)c1ccc(Oc2nnnn2-c2ccccc2)c(OC)c1` gave TEAD-YAP inh 32, GPR151 activ inactive, FBW7 activator inactive and MITF primary inactive.
Screening CCCS(=O)(=O)N1CCCC(CCC(=O)N(C)CCc2ccccn2)C1 (stereo not given) returned TEAD-YAP inh inactive, GPR151 activ inactive, FBW7 activator inactive and MITF primary inactive.
For Oc1ccc(C2=Nn3c(nnc3-c3ccccc3O)SC2)cc1O the results were TEAD-YAP inh 41, GPR151 activ inactive, FBW7 activator inactive and MITF primary inactive.
For CC(=O)Oc1cc(OC(C)=O)c2c(=O)c(-c3ccc4c(c3)OCCCO4)coc2c1 the results were TEAD-YAP inh 69.5, GPR151 activ inactive, FBW7 activator inactive and MITF primary inactive.
COc1cc(OC)nc(Sc2ccccc2/C=N/O)n1 was read as TEAD-YAP inh 57, GPR151 activ inactive, FBW7 activator inactive and MITF primary inactive.
Screening CCOc1ccc(S(=O)(=O)Nc2cc(C)ccc2OC)cc1 returned TEAD-YAP inh 53, GPR151 activ inactive, FBW7 activator inactive and MITF primary inactive.
CC(C(=O)Nc1ccncc1)c1ccc([N+](=O)[O-])cc1 (stereo not given) was read as TEAD-YAP inh 33, GPR151 activ inactive, FBW7 activator inactive and MITF primary inactive.
For CCCNC(=O)c1ccc(CN(c2ccccc2)S(C)(=O)=O)cc1 the results were TEAD-YAP inh inactive, GPR151 activ inactive, FBW7 activator inactive and MITF primary inactive.
Screening COc1ccc(CN2CCN(C(=O)c3cc(OC)c(OC)c(OC)c3)CC2)c(OC)c1 returned TEAD-YAP inh inactive, GPR151 activ inactive, FBW7 activator inactive and MITF primary inactive.
`COc1ccc(O)c(/C=C2\SC(=S)NC2=O)c1` gave TEAD-YAP inh inactive, GPR151 activ inactive, FBW7 activator inactive and MITF primary inactive.
Screening CC(=O)Nc1ccc(OCC(O)Cn2c3ccc(Br)cc3c3cc(Br)ccc32)cc1 (stereo not given) returned TEAD-YAP inh inactive, GPR151 activ inactive, FBW7 activator inactive and MITF primary inactive.
COc1cc(C=Nc2ccc(C(C)=O)cc2)ccc1OC(C)=O was read as TEAD-YAP inh inactive, GPR151 activ inactive, FBW7 activator inactive and MITF primary inactive.
For CC(C)(C)C(=O)Nc1nnc(SCC(=O)NO)s1 the results were TEAD-YAP inh inactive, GPR151 activ inactive, FBW7 activator inactive and MITF primary inactive.
`Oc1ccc(Nc2nc(-c3ccc(O)cc3O)cs2)cc1` gave TEAD-YAP inh inactive, GPR151 activ inactive, FBW7 activator inactive and MITF primary inactive.
Screening COCCNC(=O)CNC(=O)c1nn(-c2ccc(OC)c(Cl)c2)c(=O)c2ccccc12 returned TEAD-YAP inh inactive, GPR151 activ inactive, FBW7 activator inactive and MITF primary inactive.
For CC(=O)N(/N=C1\Sc2ccccc2C1=O)c1ccccc1I the results were TEAD-YAP inh 76.0, GPR151 activ inactive, FBW7 activator inactive and MITF primary inactive.
COc1cc(C2Nc3ccccc3NC3=C2C(=O)CC(c2ccccc2Cl)C3)cc(Br)c1O (stereo not given) was read as TEAD-YAP inh 43.5, GPR151 activ inactive, FBW7 activator inactive and MITF primary inactive.
Screening C/C(=N/NC(=O)CNC(=O)c1ccccc1O)c1ccc(F)cc1 returned TEAD-YAP inh inactive, GPR151 activ inactive, FBW7 activator inactive and MITF primary inactive.
Screening CCOc1ccccc1C1C(C(=O)OCCOc2ccccc2)=C(C)NC2=C1C(=O)CC(C)(C)C2 (stereo not given) returned TEAD-YAP inh inactive, GPR151 activ inactive, FBW7 activator inactive and MITF primary inactive.
For O=C1c2c(O)ccc(O)c2C(=O)c2c(NCCNCCO)ccc(NCCNCCO)c21 the results were TEAD-YAP inh 55, GPR151 activ inactive, FBW7 activator inactive and MITF primary 52!.
For N=C1C(c2nc3ccccc3[nH]2)=C(O)CN1c1ccc(F)cc1 the results were TEAD-YAP inh inactive, GPR151 activ inactive, FBW7 activator inactive and MITF primary inactive.
COc1ccc(NC(=O)N2CCC(n3c(C)nc4cc(F)ccc43)CC2)cc1 was read as TEAD-YAP inh inactive, GPR151 activ inactive, FBW7 activator inactive and MITF primary inactive.
Screening CNS(=O)(=O)c1cccc(C(=O)OCC(=O)NCC(C)C)c1 returned TEAD-YAP inh inactive, GPR151 activ inactive, FBW7 activator inactive and MITF primary inactive.
Screening CCn1ncc(Cl)c1C(=O)Nc1cc(Cl)ccc1Cl returned TEAD-YAP inh inactive, GPR151 activ inactive, FBW7 activator 1.9 and MITF primary inactive.
CCc1cc(NCc2ccco2)n2nc3nc(C)cc(C)c3c2n1 was read as TEAD-YAP inh inactive, GPR151 activ inactive, FBW7 activator 252 and MITF primary inactive.
Screening Cc1cc(=O)c(C(=O)OC(C)C(=O)Nc2cccc(C#N)c2)nn1-c1ccccc1[N+](=O)[O-] (stereo not given) returned TEAD-YAP inh inactive, GPR151 activ inactive, FBW7 activator inactive and MITF primary inactive.
`CN1CCc2c1nc1ccccc1c2NC(=O)C12CC3CC(CC(C3)C1)C2` gave TEAD-YAP inh inactive, GPR151 activ inactive, FBW7 activator inactive and MITF primary inactive.
For Cc1ccc(Nc2cc(C)nn2-c2nc(C)cc(=O)[nH]2)cc1 the results were TEAD-YAP inh 58, GPR151 activ inactive, FBW7 activator inactive and MITF primary inactive.
Screening S=C(NCc1ccccc1)N/N=C/c1ccccn1 returned TEAD-YAP inh 89.4, GPR151 activ inactive, FBW7 activator inactive and MITF primary 52.0.
COc1ccc(C2Oc3c(OC)cccc3C3CC(c4ccco4)=NN32)cc1 (stereo not given) was read as TEAD-YAP inh inactive, GPR151 activ inactive, FBW7 activator inactive and MITF primary inactive.
For COc1ccc(O)c(/C=N/NC(=O)c2ccccc2O)c1 the results were TEAD-YAP inh 65, GPR151 activ inactive, FBW7 activator inactive and MITF primary inactive.
